Source: PubChem BioAssay AID489036 (National Center for Advancing Translational Sciences (NCATS), 2010)
Inconclusive results are not listed. Calls of active or inactive are those of the source. Calls follow the shape of the dose curve; as a rule, active = well fitted inhibition curve with a large enough effect; inconclusive = small, poorly fitted or top-dose-only effect, or effect the other way; inactive = flat fitted curve, though single readings scatter.

Assay: VP16 selectivity assay for inhibitors of ROR gamma transcriptional activity
Details: Drosophila Schneider Gal4-VP16 UAS-luciferase reporter, 20 h; series mostly up to 92.2 µM
Procedure, shortened: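 Luciferase luminescence read after 20 hr induction with 700 uM (final) copper sulfate at ambient temperature, following 1 hr compound pretreatment. Counter-screen uses Schneider cells carrying metallothionein-driven Gal4 DBD–VP16 and a UAS-Photinus luciferase reporter.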

Q: For `CC(C)(C)OC(=O)N1CCC[C@H]1C(=O)N1CCC(C(=O)N[C@H](Cc2ccccc2)C(=O)NCc2ccc(F)cc2)CC1`, which Potency is on record?
A: inactive

Q: With `COc1cc(O)c(CCC(=O)N2CCCC(C)C2)c(OC)c1` (stereo not drawn) as the molecule, how does the Potency read?
A: inactive

Q: With `COc1ccc(CNC(=O)[C@H](Cc2ccccc2)NC(=O)C2CCN(C(=O)[C@@H]3CCCN3C(=O)OC(C)(C)C)CC2)cc1` as the molecule, how does the Potency read?
A: inactive

Q: Which Potency does the source give for `COc1cc(OC)c(C(CC(=O)N2CC(C)CC(C)C2)c2ccc3c(c2)OCO3)c(OC)c1` (stereo not drawn) here?
A: 22.9 µM (active)

Q: With `O=S(=O)(c1ccc(NC(=S)N/N=C/c2ccc(Oc3ccccc3)cc2)cc1)N1CCOCC1` as the molecule, how does the Potency read?
A: 2.04 µM (active)

Q: With `COc1cc(O)c(C(CC(=O)N2CCCC(C)C2)c2ccc(C)cc2)c(OC)c1` (stereo not drawn) as the molecule, how does the Potency read?
A: 45.7 µM (active)

Q: With `CC(C)(C)c1ccc(S(=O)(=O)Nc2ccc(C(O)(C(F)(F)F)C(F)(F)F)cc2)cc1` as the molecule, how does the Potency read?
A: 18.2 µM (active)

Q: Which Potency does the source give for `COc1cc(O)c(C(CC(=O)N2CCC(C)CC2)c2ccc3c(c2)OCO3)c(OC)c1` (stereo not drawn) here?
A: inactive

Q: Which Potency does the source give for `COc1cc(O)c(C(CC(=O)N2CCC(c3ccccc3)CC2)c2ccc(C)cc2)c(OC)c1` (stereo not drawn) here?
A: inactive

Q: For `Cc1cc(C)n(-c2nc(SCC(=O)O)c3c4c(sc3n2)CCCC4)n1`, which Potency is on record?
A: 16.2 µM (active)

Q: For `COc1cc(O)c(C(CC(=O)N2CCC(C)CC2)c2ccc(C)cc2)c(OC)c1` (stereo not drawn), which Potency is on record?
A: inactive

Q: For `CCN(CC)c1ccc(/C=N/n2c(-c3ccccc3Br)n[nH]c2=S)cc1`, which Potency is on record?
A: 2.04 µM (active)

Q: Which Potency does the source give for `Cc1ccc(C)c(/C=N/n2cc(-c3ccccc3)[nH]c2=S)c1` here?
A: 20.4 µM (active)

Q: For `COc1cc(OC)c(C(c2ccccc2)C(C)(C)C(=O)N2CC(C)CC(C)C2)c(OC)c1` (stereo not drawn), which Potency is on record?
A: 18.2 µM (active)

Q: Which Potency does the source give for `COCOc1cc(OC)cc(OC)c1C(CC(=O)N1CC(C)CC(C)C1)c1ccc2c(c1)OCO2` (stereo not drawn) here?
A: 45.7 µM (active)

Q: With `CC1CCCN(C(=O)CC(c2ccccc2)c2ccc(O)cc2)C1` (stereo not drawn) as the molecule, how does the Potency read?
A: inactive

Q: With `COc1cc(O)c(C(CC(=O)N2CCCC(c3ccccc3)C2)c2ccc3c(c2)OCO3)c(OC)c1` (stereo not drawn) as the molecule, how does the Potency read?
A: inactive

Q: For `COc1cc(OC)c(C(CC(=O)N2CC(C)CC(C)C2)c2ccc3c(c2)OCO3)c(OCC(N)=O)c1` (stereo not drawn), which Potency is on record?
A: inactive

Q: For `COc1cc(O)c(C(CC(=O)N2CCCCC2)c2ccc3c(c2)OCO3)c(OC)c1` (stereo not drawn), which Potency is on record?
A: inactive

Q: Which Potency does the source give for `COc1ccccc1C(CC(=O)N1C[C@H](C)C[C@H](C)C1)c1ccccc1` (stereo partly drawn) here?
A: 32.3 µM (active)

Q: For `Cc1nn(-c2cc(C)c3ccccc3n2)c2c1C1C(C2)C1(C)C` (stereo not drawn), which Potency is on record?
A: 22.9 µM (active)

Q: With `O=C(CCCOc1ccccc1)Nc1nc2ccccc2[nH]1` as the molecule, how does the Potency read?
A: 14.4 µM (active)

Q: For `COCC1CCCCN1C(=O)c1cc(COc2ccc3ncccc3c2)on1` (stereo not drawn), which Potency is on record?
A: 16.2 µM (active)

Q: For `COC(=O)Cn1c(CN2CCc3ccccc3C2)nc2c1c(=O)n(C)c(=O)n2C`, which Potency is on record?
A: 9.11 µM (active)

Q: Which Potency does the source give for `COc1cc(O)c(C(CC(=O)Nc2ccc(C)cc2)c2ccc3c(c2)OCO3)c(OC)c1` (stereo not drawn) here?
A: 40.7 µM (active)

Q: With `COc1cc(O)c(C(CC(=O)N2CCCC(C(=O)N3CCCCC3)C2)c2ccc3c(c2)OCO3)c(OC)c1` (stereo not drawn) as the molecule, how does the Potency read?
A: inactive

Q: With `COc1cc(O)c([C@H](CC(=O)N2CC(C)CC(C)C2)c2ccc3c(c2)OCO3)c(OC)c1` (stereo partly drawn) as the molecule, how does the Potency read?
A: inactive

Q: For `C#CCOc1cc(OC)cc(OC)c1C(CC(=O)N1CCCC(C)C1)c1ccc2c(c1)OCO2` (stereo not drawn), which Potency is on record?
A: 45.7 µM (active)
